The source of these data is PubChem BioAssay (NCI).

This is part of a sample that, as a whole, favours compounds with a hit. Of some 79,000 tested, about 15% had one in any assay. A number with no mark means an inactive call. Cut-off read from the data, not from the text of the source: active = growth inhibition above about 70%; inactive = the rest.

This assay can be described thus: NCI Yeast Anticancer Drug Screen. Data for the bub3 strain (AID 167). The note with it: S. cerevisiae bub3 mutant strain, at 50.0 µM, hits give high values. The essentials: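 Whole-cell yeast assay. The mutant strain was incubated with compounds, and growth inhibition was determined by comparison with vehicle-treated cells.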
Regarding `O=C(O)C(C1=CCCCC1)C1(O)CCCCC1` (stereo not drawn), the growth inhibition is -0.65%.
On to `CC(=O)Nc1ccc(I)cc1`, for which the growth inhibition was -7.65%.
Regarding `NC(=O)c1cccc[n+]1[O-]`, the growth inhibition was 19.6%.
With `COc1ccc(N=Cc2ccc(N(CCC#N)S(=O)(=O)c3ccccc3)cc2)cc1`, the growth inhibition was 9.25%.
As to `Cc1c(-c2ccccc2)c(=O)oc2ccc(Cl)cc12`, the growth inhibition was -14.9%.
As to `CC1=CC(=O)N2[C@H](OC[C@@H]2C(C)C)O1`, the growth inhibition was -20.2%.
As to `CN(C)c1nc2nc[nH]c2c(=S)n1C`, the growth inhibition was -9.6%.
On to `CC(C)(C)OC(=O)NC1CCCCC1NC(=O)C(=O)NC1CCCCC1NC(=O)OC(C)(C)C` (stereo not drawn), for which the growth inhibition was -10.8%.
The result for `O=C(Cc1cc2c(cc1[N+](=O)[O-])OCO2)c1c[nH]c2ccc(Br)cc12` reads -2.2%; that for `COCC(=O)C(C(C)=O)C(c1ccncc1)C(C(C)=O)C(=O)COC` (stereo not drawn), -1.6%; that for `O=C(NC/C(Cl)=C/Cl)Nc1cccc2c1CCCC2`, 22%.
With `Cn1c(=O)c2c(nc(C3CC3)n2C)n(C)c1=O`, the growth inhibition was -0.55%.
For the molecule `COCc1ccccc1P(c1ccccc1COC)c1ccccc1COC`, the growth inhibition was 10.5%.
Take `Oc1ccc(Cl)cc1C=Nc1cnc2ccccc2c1`: the growth inhibition was 9.1%.
Take `CCOC(OCC)n1ncnc1NC(=S)NCc1ccccc1`: the growth inhibition is -5.85%.
The result for `CC(=O)Nc1cc2cc(NC=C(C#N)C#N)ccc2oc1=O` reads 18.3%.
As for `CCOC(=O)/C(C#N)=C/N=c1ccccn1C`, the figure is -6.6%.
Consider `CC(C)=NNC(=O)Nc1cccc(C)c1C`, for which the growth inhibition is -9.85%.
